The values that follow come from PubChem BioAssay AID1259240 (Keith Lab, Institute of Cancer Science, University of …, 2017).

Unmarked numbers belong to inactive results. Activity calls are given as the source filed them. Rule as the data show it: active = fold change mostly below about -2 (no sharp cut-off); inactive = mostly above about -1.8.

The test can be described thus: TERT promoter activity modulators, primary screen, cell-based, luciferase reporter, human (AID 1259240). The following applies: A2780 TERT promoter luciferase reporter, 16 h; at 20 µM, fold versus average of vehicle-only wells.
On to `CCOc1ccc(/C=c2\sc3nc(=O)c(Cc4ccc(Cl)cc4)nn3c2=O)cc1OC`, for which the fold change was 1.07. `Cc1nc2cc(-c3ccc(Cl)cc3)nn2c(C)c1CCC(=O)O`: the fold change is -16.5 (active). On to `CCOC(=O)c1sc(NC(=O)c2cc(C)no2)c(C(=O)OCC)c1C`, for which the fold change was 1.26. The result for `Cc1ccc(SCc2nc3sccn3c2Br)cc1` reads -1.17; that for `CC(=O)c1ccc2c(c1)c1cc(C(C)=O)ccc1n2C`, -1.83. The value for `Nc1nc(SCC(=O)NCCCN2CCOCC2)nc2sc3c(c12)CCC3` was -1.53; that for `O=C(O)C1CCN(c2nc3ccccc3n2Cc2ccccc2F)CC1` was 1.02. The result for `C=CCOc1ccc(-c2nc3s/c(=C\c4ccc(OC(C)=O)c(OC)c4)c(=O)n3n2)cc1` reads 1.33; that for `Cc1ccc2c(c1)c(-c1ccccc1)nc1nncn12`, 1.67. With `Cc1cccc(CNc2nc(N)n(-c3ccccc3)n2)c1`, the fold change was 1.27. The value for `CC1(C)CNC(=O)c2sc(NC(=O)CN3CCOCC3)nc2C1` was -1.75; that for `Cc1ccc2ccc(C(Nc3ccccn3)c3ccncc3)c(O)c2n1` (stereo not drawn) was -1.62; that for `O=c1c2ccccc2[nH]c(=S)n1CCCN1CCc2ccccc2C1` was -2.32 (active). The value for `CN(CC(=O)Nc1ccc(Br)cc1)S(=O)(=O)c1ccc2c(c1)CCC(=O)N2` was -1.38; that for `CCOC(=O)CN1CC23C=CC(O2)C(C(=O)Nc2ccc(OCC)cc2)C3C1=O` (stereo not drawn) was 1.29; that for `O=C(Cn1c(=O)c2ccccc2n(CC(=O)Nc2ccc(F)cc2F)c1=O)NCc1ccco1` was -2.2 (active). The result for `Cc1ccc(S(=O)(=O)N2N=C(c3ccc(NS(C)(=O)=O)cc3)CC2c2ccco2)cc1` (stereo not drawn) reads -1.45. With `CCCn1c(OC)nc2c1c(=O)n(C)c(=O)n2C`, the fold change was -1.58. The value for `O=C(CSc1ncnc2ccccc12)NCc1ccc2c(c1)OCO2` was -1.09. The value for `CCOC(=O)C1=C(CS(=O)(=O)c2ccc(F)c(Cl)c2)NC(=O)NC1c1ccc(Cl)cc1` (stereo not drawn) was 1.33. The result for `c1cncc(Cc2nnc(N3CCC4(CC3)OCCO4)c3ccccc23)c1` reads -1.13; that for `O=C1Nc2ccccc2/C1=C\c1cn(Cc2ccccc2F)c2ccccc12`, -1.04. As to `CCn1c2ccccc2c2nnc(SCC(=O)Nc3nnc(C(C)C)s3)nc21`, the fold change is -1.93.
